The subject of one experiment is Chordin-like protein 2 (CHRDL2). The experiment is described as follows: CHRDL2 small-molecule binders, primary screen, biochemical, small-molecule microarray, 635 nm fluorescence (AID 1126).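 Note: printed compound slides probed with Chrdl2 protein at 4 µg/mL for 1 h at 4 C; score merges 667 nm emission intensity with signal to noise over three replicate slides.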 The conditions noted are these: small-molecule microarray binding, fluorescence 635 nm; higher = more signal.
Concanavalin-A (Canavalia ensiformis), sequence (P02866 whole entry, looked up): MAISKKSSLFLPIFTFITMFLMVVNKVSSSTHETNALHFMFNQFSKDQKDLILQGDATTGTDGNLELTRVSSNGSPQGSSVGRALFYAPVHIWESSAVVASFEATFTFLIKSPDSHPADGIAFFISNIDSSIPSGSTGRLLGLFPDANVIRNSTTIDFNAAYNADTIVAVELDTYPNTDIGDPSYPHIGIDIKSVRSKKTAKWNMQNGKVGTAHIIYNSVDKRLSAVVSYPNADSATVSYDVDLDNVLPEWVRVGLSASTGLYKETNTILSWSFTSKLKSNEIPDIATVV
`CC(C)[C@H]1COC(=O)N1C(=O)[C@H]1[C@@H](c2ccccc2)N(c2ccccc2)O[C@@H]1C` displayed a composite z-score of 0.827.

`O=C1O[C@@H](c2ccccc2)[C@@H](c2ccccc2)N2[C@@H](c3ccc(O)cc3)[C@]3(C(=O)Nc4ccc(C#CCCO)cc43)[C@@H](C(=O)O)[C@H]12`: the composite z-score came out at 0.434.

For the compound `Cc1ccc(S[C@]2(C(=O)NCCCN(C)C)CC(=O)N(C(C)C)[C@@H]2c2ccc(CO)cc2I)cc1`, the composite z-score was -0.0376.

With `Cc1ccc(N2C(=O)c3ccccc3[C@](C)(C(=O)NCCN3CCOCC3)[C@@H]2c2ccc(CO)cc2)nc1`, the composite z-score is -0.494. Same read-out and setting: the result for `COC(=O)C(CC#Cc1ccc2c(c1)[C@]1(C(=O)N2)[C@H](C(=O)N2CCCCCCC2)[C@H]2C(=O)O[C@H](c3ccccc3)[C@H](c3ccccc3)N2[C@@H]1c1ccccc1OCCO)C(=O)OC` reads 1.68.

Another experiment addresses Concanavalin-A (Canavalia ensiformis) (UniProt P02866). Briefly: ConA small-molecule binders, primary screen, artefact control for SMM control protein annotation, biochemical, small-molecule microarray, Alexa647 label, 635 nm (AID 1127).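 Note: z combines 667 nm emission intensity with signal-to-noise across three replicate slides.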 The following applies: ConA-A647 binding fluorescence, higher = more signal.
Turning to `Oc1ccc2cc[n+](Cc3cccc(OC(F)(F)F)c3)cc2c1`, the composite z-score came out at 0.373. `CC1CC/C=C\[C@H]2OC34C=CCN(CCN5CCOCC5)C(=O)[C@H]3N(CCCCCO)C(=O)[C@@H]4C2C(=O)O1` (stereo not given in full): the composite z-score was -0.233. Same read-out and setting: the same measure for `C=C(C(=O)CC[C@@H](OC(=O)c1cccnc1)c1ccc(CO)o1)C(C)C`: 0.383; for `C=CCC(OC(C)=O)[C@@H]1[C@@H](N(Cc2cc3ccccc3o2)C(=O)c2cccc3ccccc23)c2cc(OCCCO)ccc2N1C(=O)Cc1ccc(OC)cc1` (stereo not given in full): -0.162; for `C=CCN1C(=O)[C@]2(COC(c3ccc(OCCCO)cc3)=N2)Cc2ccccc21`: 0.953.

The compound `O=C(NCc1ccccc1)[C@@H]1c2ccccc2C(=O)N(C2CCCCC2)[C@H]1c1ccc(CO)cc1` registered a composite z-score of 0.335. The compound `[N-]=[N+]=NCc1ccccc1C[C@@]1(C(=O)NCc2ccccc2)N=C(c2ccc(OCCCO)cc2)O[C@@H]1c1ccccc1CN=[N+]=[N-]` gave a composite z-score of 1. `CCOC(=O)C=Cc1cccc(OC)c1O` displayed a composite z-score of 0.149. Compound `CN(C)CCCC[C@@H]1NC(=O)[C@H]2C[C@@H](C(=O)NCCCCCNC(=O)CS)[C@@H](c3ccc(O)cc3)N2C1=O` displayed a composite z-score of 0.734. With `COC(=O)[C@@]1(Cc2ccccc2)[C@H]2c3cc(C(=O)N(C)C)n(Cc4cc(F)c(F)c(F)c4)c3C[C@H]2CN1C(=O)c1ccccc1`, the composite z-score was found to be 0.953. The same measure, in the same setting: the result for `C=C(C)[C@@H]1CC=C(C(O)C2C=CC3C(=O)N(Cc4ccccc4)C(=O)C3N2n2cnnc2)CC1` (stereo not given in full) reads 0.317; that for `O=C(NCCN1CCOCC1)[C@@H]1c2ccccc2C(=O)N(Cc2cc(F)cc(C(F)(F)F)c2)[C@H]1c1ccc(CO)cc1`, -0.287. `O=C1O[C@H](c2ccccc2)[C@H](c2ccccc2)N2[C@H]1[C@@H](C(=O)NC[C@H](O)c1ccccc1)[C@]1(C(=O)Nc3ccc(C#CC4(O)CCCCCC4)cc31)[C@H]2c1ccccc1OCCO` came in with a composite z-score of 0.8. Turning to `C=C(/C(=C/C[C@@H](OC(=O)c1ccncc1)c1ccc(CO)o1)c1cc(C(=O)OC)ccc1OC)C(C)C`, the composite z-score was found to be 1.08. The same measure, in the same setting: the result for `COc1ccc([Si](C)(C)[C@@H]2[C@@H](CCO)O[C@]3(C(=O)N(Cc4ccccc4)c4ccc(N(C=O)c5ccccc5)cc43)[C@H]2C)cc1` reads 0.762; that for `CCCCCCC#C[Si](O[C@H](c1ccccc1)c1cn([C@H](C)c2ccccc2)nn1)(C(C)C)C(C)C`, 0.809.

For the compound `[N-]=[N+]=NCc1ccccc1[C@@H]1OC(c2ccc(OCCCO)cc2)=N[C@]1(Cc1ccccc1)C(=O)O`, the composite z-score came out at 0.802. Same read-out and setting: the same measure for `CCCC[C@@H]1C[C@H]1[C@@H](NC(=O)c1ccccc1)c1ccc(-c2ccccc2)cc1`: 0.147; for `Cc1ccc(S[C@]2(C(=O)NCCN3CCOCC3)CC(=O)N(C3CCCCC3)[C@@H]2c2ccc(CO)cc2)cc1`: 1.07. On to `CC(C)NC(=O)[C@@]1(c2ccc([N+](=O)[O-])cc2)CC(=O)N(C(C)C)[C@@H]1c1ccc(CO)cc1`, for which the composite z-score is -0.0183. For `C=CCN1Cc2ccccc2C[C@@]2(COC(c3ccc(OCCCO)cc3)=N2)C1=O`, the composite z-score stood at 0.85.

The compound `COCCn1c(C(=O)N2CCCC2)cc2c1C[C@H]1CN(C(=O)c3ccccc3)[C@@](Cc3ccc(OC)cc3)(C(=O)OC)[C@@H]21` showed a composite z-score of 1.05. `C=C[C@@H](C)[C@@H](OC(=O)Nc1ccc(OC)cc1)c1ccc(O)c2ccccc12` registered a composite z-score of 0.323. Same read-out and setting: the result for `COCCOC(=O)N1C(=O)[C@@]2(c3ccccc31)[C@H](C(=O)N1CCCCCCC1)[C@H]1C(=O)O[C@H](c3ccccc3)[C@H](c3ccccc3)N1[C@@H]2c1ccccc1OCCO` reads 1.2; that for `COCCn1c(C(=O)N(C)C)cc2c1C[C@H]1CN(C(=O)c3ccccc3)[C@@](Cc3ccc(F)cc3)(C(=O)OC)[C@@H]21`, 0.787.

(Values after PubChem BioAssay.)
